Screen size: about 2,300 compounds; about 1,100 (48%) were called active. No rule for the calls is given here. So high a share suggests a set chosen from earlier hits. The list shows a part of the results. Measured potencies and affinities stand elsewhere.
Assay: inhibitors in S. typhi counter-screen strain, dose response, counter-screen for PhoP regulon inhibitor project, fluorescence, 4 h (AID 2384)
Conditions: S. typhi GFP reporter counter-screen; series mostly up to 150 µM

Compound | inhibition
CC(C)[C@H](NC(=O)c1ccccc1Cl)C(=O)Nc1nc(-c2ccccn2)cs1 | inactive
O=C(Nc1ccncc1)c1cc(-c2ccccn2)nc2ccccc12 | inactive
Cn1cc(S(=O)(=O)Nc2ccc(OC(F)(F)F)cc2)c(=O)n(C)c1=O | inactive
CC(C)NC(=O)CN1CCN(Cc2nc(C(c3ccccc3)c3ccccc3)no2)CC1 | inactive
CCN1CCN(C(=O)Cc2coc3cc(C)cc(C)c23)CC1 | inactive
COc1c(C(=O)N2CCCC2)ccc2ccccc12 | inactive
O=C(O)c1cc2cc(F)ccc2[nH]1 | inactive
CCN1CCN(C(=O)/C=C/c2cccc(Cl)c2)CC1 | inactive
COc1ccc2c(C(=O)CCl)c[nH]c2c1 | inactive
Cc1c(Cl)cccc1NC(=O)C1CCN(S(C)(=O)=O)CC1 | inactive
COc1cccc(OC)c1C(=O)Nc1ccc(N2CCN(S(C)(=O)=O)CC2)cc1 | inactive
COCc1ccc(C(=O)Nc2ccc(C(=O)O)cc2)o1 | inactive
CCOC(=O)Cc1[nH]nc2c1C(c1ccoc1)C(C#N)=C(N)O2 (centres undefined) | inactive
O=C1c2ccccc2C(=O)C1(CO)c1ccc(OC(F)F)cc1 | inactive
O=c1c2ccccc2nc(-c2cccc(Cl)c2)n1O | inactive
COc1ccc(C(=O)O/N=C2\C(=O)N(C)c3ccccc32)cc1 | inactive
CC(=O)NCCn1c(SCc2ccccc2C)nc2ccccc2c1=O | inactive
Cc1nc(SCC(=O)N2c3ccccc3Sc3ccccc32)n[nH]1 | inactive
Cc1ccn2cc(C(=O)Nc3nnc(C)s3)nc2c1 | inactive
Cc1cccc(N/N=C/c2ccc(O)c(O)c2O)c1 | inactive
O=C(NCCO)C(=O)c1c(-c2ccc(Cl)cc2)cc2ccccn12 | inactive
CC(C)c1ccc(C2C(C#N)=C(N)Oc3c2oc(CO)cc3=O)cc1 (centres undefined) | inactive
COc1ccc(NS(=O)(=O)c2cccc(NC(=O)c3ccccn3)c2)cc1 | inactive
CCN(CC)CCNC(=O)c1cccc(NC(=O)C(=O)c2cc(Br)ccc2NC(C)=O)c1 | inactive
O=C(NC(=C(Cl)Cl)S(=O)(=O)c1ccc(Cl)cc1)c1ccccc1 | inactive

Compound | inhibition
O=C(Nc1ccccc1)Nc1cccc(Cl)c1 | inactive
O=C(CCl)Nc1nccs1 | inactive
O=C(NCc1cccnc1)c1ccc(Cl)cc1[N+](=O)[O-] | inactive
CCCN1C(=O)c2ccc(C(=O)Nc3nccs3)cc2C1=O | inactive
Nc1ccc(S(=O)(=O)Nc2nccs2)cc1 | inactive
CN1C(=O)/C(=C/c2cccc(Cl)c2)Sc2ccc(C(=O)N3CCCC3)cc21 | inactive
O=C(NCc1ccco1)c1ccc2c(c1)N(Cc1ccccc1)CCS2 | inactive
O=C(COC(=O)/C=C/c1cccc(C(F)(F)F)c1)NCc1ccccc1 | inactive
CCC(=O)Nc1nc(C)c(C(=O)N2CCCCC2)s1 | inactive
O=C1c2ccccc2C(=O)N1CCC(c1ccccc1)c1ccco1 (centres undefined) | inactive
CCc1ccccc1NC(=O)c1onc(C)c1Cl | inactive
CC1(C)CC(=O)C2=C(C1)N(c1ccc(F)cc1)C(=O)CC2c1ccsc1 (centres undefined) | inactive
CCc1cc(CNC(=O)C2CCC(=O)N(Cc3cccc(F)c3)C2)on1 (centres undefined) | inactive
Fc1ccccc1CSc1ccc(-c2ccco2)nn1 | inactive
COc1cccc(NC(=O)CSc2nncn2-c2ccccn2)c1 | inactive
N#CCCn1c2ccccc2c2nc3ccccc3nc21 | inactive
Cc1cccc(S(=O)(=O)c2c(N)n(/N=C/c3ccccc3)c3nc4ccccc4nc23)c1 | inactive
CCN1CCN(c2nc3ccccc3nc2C(C#N)S(=O)(=O)c2ccc(C)cc2)CC1 (centres undefined) | inactive
CCCCn1c(NCc2ccccc2NS(=O)(=O)c2ccc(C)cc2)nc2ccccc21 | inactive
CCCN(CCC)c1nc(C)cc(C(C#N)c2nc3ccccc3o2)n1 (centres undefined) | inactive
CS(=O)(=O)c1cnc2c(-c3ccsc3)cnn2c1N | inactive
CS(=O)(=O)c1cnc2c(-c3ccc(F)cc3)cnn2c1N | inactive
Cc1ccc(OCC(O)Cn2c(N)nc3c2c(=O)n(C)c(=O)n3C)cc1 (centres undefined) | inactive
C=C(C)Cn1c(-c2ccc(OC)cc2)nc2ccccc21 | inactive
CC(C)Cc1nc(N2CCOCC2)c(C#N)c2c1COC(C)(C)C2 | inactive

Compound | inhibition
C1CCC(n2nnnc2CN2CCN(C3CCCC3)CC2)CC1 | inactive
CCCCC(=O)Nc1ccc(F)c(Cl)c1 | inactive
CCN(CC)C(=O)C(=O)c1cn(CC(=O)N2CCc3ccccc3C2)c2ccccc12 | inactive
Cc1ccccc1-c1ncc(CN2CCN(C3CCCC3)C(CCO)C2)cn1 (centres undefined) | inactive
COc1cccc(/C=C/C(=O)c2cccc([N+](=O)[O-])c2)c1OC | inactive
O=C(On1c(-c2ccccc2)nc2ccccc2c1=O)c1ccco1 | inactive
COC(=O)c1cn(C(=O)c2ccco2)c2ccccc12 | inactive
COc1ccc(N(C(=O)c2cccnc2)S(=O)(=O)c2cccc([N+](=O)[O-])c2)cc1 | inactive
COC(=O)c1ccc(OC(=O)c2cccnc2)cc1 | inactive
COc1ccc(C[C@H]2CN3C(=NC[C@H]3Cc3ccccc3)N2CCNC(=O)c2ccc(C)c(Br)c2)cc1 | inactive
CCNC(=O)c1ccc(C2SCC(=O)N2CCc2ccccc2)cc1 (centres undefined) | inactive
COc1ccc2c(C(=O)CN(C)C3CCCCC3)c[nH]c2c1 | inactive
Cc1ccc(NC(=O)CCNC(=O)c2ccccc2)cc1F | inactive
CCN1CCN(CC(=O)Nc2ccc(C)c(Br)c2)CC1 | inactive
Cc1ccnc(NC(=O)CCC(=O)N(CC(=O)NC2CCCCC2)C2CCCC2)c1 | inactive
O=C(CSCc1ccccc1)Nc1cccc(C(=O)Nc2ccc(C(=O)O)cc2)c1 | inactive
CS(=O)(=O)N(CCc1ccccc1)CC(=O)Nc1ccc2c(c1)OCO2 | inactive
CN1C2=CC=CC=CC2=[N+](C)C12C=CC(=[N+]([O-])[O-])C=C2[N+](=O)[O-] (centres undefined) | inactive
Cc1cccc(/C(N)=N/OC(=O)N2CCOCC2)c1 | inactive
Cc1ccn2cc(-c3ccc4c(c3)NC(=O)CO4)nc2c1 | inactive
CC(C)n1cnnc1SCC(=O)Nc1ccc(Br)cc1F | inactive
N#Cc1ccc(-c2ccc(OCC(=O)NCCCN3CCCC3=O)cc2)cc1 | inactive
COc1ccc(-n2ncc3c(NCc4ccccn4)ncnc32)cc1 | inactive
C1=C(CCNc2ncnc3c2[nH]c2ccccc23)CCCC1 | inactive
